The list is not random: actives were taken first. Their share in the collection is about 3.5%.
TEAD-YAP inh: TEAD-YAP interaction inhibition; HEK-TIYL cells, TEAD-Gal4/YAP UAS-luciferase luminescence; inhibition, % at 9.12 µM; 1.4% of 640,000 active; in the data active = inhibition above about 32%
MITF inh: blocks human microphthalmia-associated transcription factor | inhibition, % at 2.6 µM | 0.91% of 650,000 active | O75030 | AlphaScreen MITF homodimerization, bead proximity signal; in the data active = inhibition above about 50%
FBW7 activator: activators of human E3 ligase FBW7. 0.13% of 650,000 active. AlphaScreen FBW7–phospho-cyclin E peptide binding, activator screen. normalized activity (activation), % at 26.1 µM. Q969H0; in the data active = normalized activity above about 1.9%;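 note: purified mutant Fbw7 with reduced substrate affinity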
Target sequence (Q969H0 whole entry, looked up): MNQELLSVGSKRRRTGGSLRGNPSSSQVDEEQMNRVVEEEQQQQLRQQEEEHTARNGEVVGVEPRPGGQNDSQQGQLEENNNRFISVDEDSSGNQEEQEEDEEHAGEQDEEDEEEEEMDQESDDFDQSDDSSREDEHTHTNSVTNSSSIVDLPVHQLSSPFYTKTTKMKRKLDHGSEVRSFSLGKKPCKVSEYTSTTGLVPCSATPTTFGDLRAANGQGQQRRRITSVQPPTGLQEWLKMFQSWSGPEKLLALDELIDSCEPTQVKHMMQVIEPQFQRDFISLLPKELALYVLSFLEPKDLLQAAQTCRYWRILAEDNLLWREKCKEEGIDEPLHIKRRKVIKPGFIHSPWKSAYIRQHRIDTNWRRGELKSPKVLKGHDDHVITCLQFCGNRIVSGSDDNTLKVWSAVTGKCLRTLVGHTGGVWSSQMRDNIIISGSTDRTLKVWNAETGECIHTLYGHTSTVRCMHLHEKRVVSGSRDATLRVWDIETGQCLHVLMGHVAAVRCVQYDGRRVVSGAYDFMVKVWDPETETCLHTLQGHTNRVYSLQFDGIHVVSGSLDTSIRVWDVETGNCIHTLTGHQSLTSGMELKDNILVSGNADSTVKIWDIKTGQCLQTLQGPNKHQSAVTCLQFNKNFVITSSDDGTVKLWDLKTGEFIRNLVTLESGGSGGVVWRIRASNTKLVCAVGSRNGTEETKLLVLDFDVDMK
GPR151 activ: activators of human GPR151; Q8TDV0; PathHunter beta-arrestin GPR151 cells, luminescence; activation, % at 11.2 µM; 1% of 650,000 active; in the data active = activation above about 4.9%
Of the large screens only hits and unclear results are named; the others gave an inactive call.

COc1cc(Nc2nc(Nc3ccc4ncccc4c3)nc3c2ncn3-c2ccsc2)cc(OC)c1OC	TEAD-YAP inh 32
Cc1cnc(N2CCCC2CO)nc1NCc1ccccc1 (stereo not given)	TEAD-YAP inh 50
c1ccc(-n2cnc3c(Nc4ccc5c(c4)OCO5)nc(Nc4ccc(-n5ccnc5)cc4)nc32)cc1	TEAD-YAP inh 43
CN1CCCN(C(=O)c2nc3sccn3c2CNCc2ccc(-n3cccn3)cc2)CC1	none
Cc1cc(/C=C2\SC(=Nc3ccccc3Cl)NC2=O)c(C)n1-c1ccccc1	TEAD-YAP inh 48
NC(=O)C1CCN(CC(=O)Nc2c3c(nc4ccccc24)CCC3)CC1	none
C=CCNC(=O)/C(=C/c1ccc(OC)cc1)NC(=O)c1cccc(Br)c1	none
COc1cc(CNCCCN(C)C)ccc1OCc1ccc(F)cc1Cl	TEAD-YAP inh 34
O=[N+]([O-])c1c(N2CCCC2)cc(Cl)c2nonc12	TEAD-YAP inh 33
CCC1=Nc2cc(C(=O)NCCCN3CCOCC3)ccc2Sc2ccccc21	none
CCOc1ccc(NC(=O)c2cc([N+](=O)[O-])ccc2N2CCOCC2)cc1	none
COc1ccccc1Nc1nc(N2CCC(C)CC2)nc(C)c1[N+](=O)[O-]	none
O=[N+]([O-])c1cc(C(F)(F)F)ccc1Sc1nnnn1-c1ccccc1	none
COc1cccc(C(=O)Nc2ccccc2C(=O)Nc2ccccc2OC)c1	TEAD-YAP inh 43
O=C(/C=C/Nc1ccccc1F)c1ccccc1	TEAD-YAP inh 60.6
Nc1ccccc1-c1nc2ccccc2c(=O)o1	FBW7 activator 2.4
COc1cc(C2C(C(=O)OCCOc3ccccc3)=C(C)NC3=C2C(=O)CC(C)(C)C3)cc(Cl)c1O (stereo not given)	none
Nc1nc(-c2ccccc2)cc(N2CCCC2)n1	TEAD-YAP inh 45
O=C1C2CCCCC2C(=O)N1c1cc(C(F)(F)F)ccc1Cl (stereo not given)	none
CCS(=O)(=O)c1ncc(Cl)c(C(=O)Nc2ccc(Cl)cc2)n1	none
COc1ccc(O)c(C2NN=C(c3ccccc3)S2)c1 (stereo not given)	TEAD-YAP inh 41.7
O=[N+]([O-])c1ccc(N2CCCC2)cc1N1CCc2ccccc2C1	TEAD-YAP inh 73
COc1cccc(NC(=O)N2CCc3nc(-c4ccncc4)nc(N4CCCC4)c3C2)c1	none
N=C1C(c2nc3ccccc3[nH]2)=C(O)CN1c1ccc(F)cc1	none
O=C(c1ccc(OC2CCN(C3CCSCC3)CC2)cc1)N1CCCCC1	none
O=C1CCCC2=C1C(c1cc(Br)ccc1O)C1C(=O)c3ccccc3C1=N2 (stereo not given)	TEAD-YAP inh 50
CCCN1C(=O)C(O)(CC(=O)c2ccccc2OC)c2cc(Br)ccc21 (stereo not given)	none
c1ccc(-n2cnc3c(NC4CC4)nc(Nc4ccc(N5CCOCC5)cc4)nc32)cc1	TEAD-YAP inh 33.4
O=C(CCN1C(=O)C2C3C=CC(C3)C2C1=O)N1CCC2(CC1)OCCO2 (stereo not given)	none
Oc1cccc(-c2nc3ccccc3s2)c1	TEAD-YAP inh 92
CS(=O)(=O)N1N=C(c2ccc(Br)cc2)CC1c1cc2ccccc2nc1Cl (stereo not given)	none
O=C(c1cccc(F)c1F)N1CCCCC1	none
COc1ccc(C2=NN(C(=O)c3cc(OC)c(OC)c(OC)c3)C(c3ccccc3F)C2)cc1OC (stereo not given)	TEAD-YAP inh 42.3
CC1CN(CC(O)COc2ccccc2C(C)C)CC(C)O1 (stereo not given)	none
Cc1ccccc1-n1c(-c2ccc(Cl)cc2Cl)n[nH]c1=S	FBW7 activator 1.9
COc1cc(/C=C2/C(=O)ON=C2c2ccc(Cl)cc2)ccc1O	MITF inh 61
COc1cc(/C=C/c2ccc3cccc(OC(C)=O)c3n2)cc(OC)c1OC(C)=O	none
CCCCN1CCC(Nc2ccccc2)(C(N)=O)CC1	none
CCOc1ccc(C2NN=C(c3ccccc3)S2)cc1 (stereo not given)	TEAD-YAP inh 70.9
CCCCOc1ccc(CO)cc1OC	FBW7 activator 2.1
Cc1nnc(SCC(=O)c2cc(C)n(CC3CCCO3)c2C)s1 (stereo not given)	TEAD-YAP inh 41
O=C(NC(=O)N1CCCCC1)c1ccc(Cl)cc1	none
O=S(=O)(Nc1nc2ccccc2nc1NCc1ccccc1)c1ccccc1	none
c1cn(-c2ccc(Nc3nc(NCCN4CCOCC4)c4ncn(-c5ccsc5)c4n3)cc2)cn1	TEAD-YAP inh 46
CCCOC(=O)c1ccc(NC(=O)c2cc(-c3ccc(Br)cc3)nc3ccccc23)cc1	none
COc1ccc(OC)c(N/C=C/C(=O)c2ccccc2)c1	TEAD-YAP inh 95
Cc1cccnc1NC(=O)C1CC(=O)OC12CCCCC2 (stereo not given)	none
CCOC(=O)C(O)(c1ccc(N(CC)C(=O)c2ccccc2)cc1)C(F)(F)F (stereo not given)	FBW7 activator 2.6
CC(=O)Nc1nc(/C=C/c2ccccc2)c([N+](=O)[O-])c(=O)[nH]1	none
O=C(CNC(=O)c1ccccc1)OCc1ccc([N+](=O)[O-])cc1	none
Cc1c(C(=O)Nc2cccc(C(=O)O)c2)cccc1[N+](=O)[O-]	FBW7 activator 3.5
COc1cc([N+](=O)[O-])ccc1N/C=C/C(=O)c1ccc(Cl)cc1	none
O=C(NCCOc1ccccc1)c1cc(NCc2ccc3c(c2)OCO3)nc2ccccc12	GPR151 activ 6.1
CCC(C)(C(=O)NC1CCCC1)N(Cc1ccco1)C(=O)CNC(=O)c1ccccc1 (stereo not given)	FBW7 activator 2.3
CCCCC(=O)Nc1sc2c(c1C(N)=O)CCN(C(=O)OCC)C2	TEAD-YAP inh 49.7
CC(=O)Nc1ccc(Nc2nc(-c3ccc(C(N)=O)cc3)nc3c2ncn3-c2ccsc2)cc1	TEAD-YAP inh 39
COc1ccc(Br)cc1C(=O)N/N=C/c1cccc(OC)c1O	none
COc1cc(C(=O)N/N=C/c2cc(Br)cc(Cl)c2O)cc(OC)c1OC	TEAD-YAP inh 58.2
Cc1nc(NC(=O)c2ncoc2-c2cccs2)sc1C	none
CC1CN(c2nc3ccccn3c(=O)c2/C=N/Nc2ccccc2)CC(C)O1 (stereo not given)	none
Cc1cccc2c1[nH]c1nc(N/N=C\c3c[nH]c4ccccc34)nnc12	TEAD-YAP inh 44
Cc1cnc(Nc2cccc(N(C)C)c2)nc1Nc1ccc(N2CCOCC2)cc1	TEAD-YAP inh 65.8
Cc1nc2c(C(=O)N3CCCC3)c[nH]n2c(=O)c1Cc1ccc(Cl)cc1	FBW7 activator 1.9
Cc1nc2sc(C(=O)Nc3nc4ccccc4s3)c(N)c2c(C)c1C	TEAD-YAP inh 96
COc1ccc(OC)c(CN2CCN(C(=O)c3c(OC)cccc3OC)CC2)c1	none
COc1cccc(/C=N/NC(=O)C(=O)NC(C)c2ccccc2)c1O (stereo not given)	none
CCNC(=O)CCCc1nc(-c2ccccc2Cl)no1	TEAD-YAP inh 36
Cc1cc(C)c(S(=O)(=O)Nc2ccccc2-c2nnn(CC(N)=O)n2)c(C)c1	none
Cc1ccc(C)c(N2C(=O)/C(=C/c3ccc(Cl)cc3)C=C2c2ccccc2)c1	none
COc1cc(NS(=O)(=O)c2ccc(OC)c(C)c2C)c(OC)cc1Cl	TEAD-YAP inh 53.9

Bioassay records: PubChem, The Scripps Research Institute Molecular Screening Center
